Screens as filed in PubChem BioAssay.
Bead autofluor = counter-screen for toxin protease inhibitors: compound fluorescence; compound autofluorescence counterscreen, microsphere flow cytometry; active compounds read high; fluorescence intensity (concentration not given with the values); AID 624483; hit rate 3.1% among 360,000; in the data active = fluorescence intensity above about 16000; inconclusive = no clear call, values can overlap the other calls
SARS 3CLpro inh = SARS-CoV 3CLpro protease inhibitors, primary screen, biochemical, quenched FRET; hit rate 0.14% among 290,000; recombinant SARS-CoV 3CLpro, quenched FRET peptide cleavage; inhibition, % at 6 µM; Replicase polyprotein 1ab (Severe acute respiratory syndrome coronavirus), P0C6X7; AID 1706, 2009; in the data active = inhibition above about 12%
BJeLR lethal = MLPCN primary cell-based screen for lethality selective to Ras in HRASV12 cells. BJeLR (HRASV12) viability, CellTiter-Glo ATP luminescence, 48 h. inhibition, % (test concentration not listed). hit rate 0.17% among 300,000; in the data active = inhibition above about 50%; inconclusive = no clear call, values can overlap the other calls
BoNT F protease = BoNT/F light chain protease inhibitors, primary screen, biochemical, flow cytometry, MLPCN library | Botulinum neurotoxin type F light chain protease (Clostridium botulinum) | Multiplex microsphere protease cleavage assay | AID 588497, 2011 | hit rate 0.22% among 360,000 | inhibition, % at 10 µM; in the data active = inhibition above about 35%, passing the limit was not always enough; inconclusive = no clear call, values can overlap the other calls; also: plate controls were buffer without enzyme for full effect and enzyme alone for no effect
BoNT-A LC inh2 = BoNT/A light chain protease inhibitors, primary screen, biochemical, flow cytometry, MLPCN library; inhibition, % at 10 µM; multiplex microsphere protease substrate cleavage; hit rate 0.17% among 360,000; also: plate controls were buffer without enzyme for full effect and enzyme alone for no effect
Anthrax LF inh2 = Bacillus anthracis LF protease inhibitors, primary screen, biochemical, multiplex microsphere, MLPCN library; multiplex microsphere protease cleavage assay; inhibition, % at 10 µM; hit rate 0.12% among 360,000; AID 588501, 2011; also: plate controls were buffer without enzyme for full effect and enzyme alone for no effect
An asterisk follows results filed as active. Most compounds without a hit are left out; they make up all but 3.6% or so of the library. Rule as the data show it, unless noted: active = inhibition above about 30%; inconclusive = no clear call, values can overlap the other calls; inactive = below that.

How did Cc1ccc(-c2cc3nc(C)cc(NCc4ccco4)n3n2)cc1 do in these assays?
Bead autofluor: 16495*; SARS 3CLpro inh: 6; BJeLR lethal: -1; BoNT F protease: 7; BoNT-A LC inh2: 2; Anthrax LF inh2: -4

Results for COc1ccccc1NC(=O)c1cc(S(=O)(=O)N2CCC3(CC2)OCCO3)ccc1F ?
Bead autofluor: 20818*; SARS 3CLpro inh: 1; BJeLR lethal: -8; BoNT F protease: 1; BoNT-A LC inh2: 0; Anthrax LF inh2: 0

Results for O=C(c1ccc(S(=O)(=O)N2CCOCC2)cc1)N1CCCc2ccccc21 ?
Bead autofluor: 17398*; SARS 3CLpro inh: 0; BJeLR lethal: 3; BoNT F protease: -3; BoNT-A LC inh2: -2; Anthrax LF inh2: 2

Results for O=S(=O)(CCSc1ccccn1)c1nc2ccccc2s1 ?
Bead autofluor: 23137*; SARS 3CLpro inh: 3; BJeLR lethal: -14; BoNT F protease: -3; BoNT-A LC inh2: -1; Anthrax LF inh2: 3

Results for CC1CCN(S(=O)(=O)c2ccc(NC(=O)C3CCCCC3C(=O)O)cc2)CC1 (configuration not stated) ?
Bead autofluor: 3903; BoNT F protease: -3; BoNT-A LC inh2: 0; Anthrax LF inh2: 5

What do the screens show for `CC1(C)Cc2c(sc3ncnc(NN)c23)CO1`?
Bead autofluor: 3668; SARS 3CLpro inh: 0; BJeLR lethal: -5; BoNT F protease: inconclusive; BoNT-A LC inh2: -10; Anthrax LF inh2: -31

Results for CCC(C(=O)NC1CCCC1)N(C(=O)c1snc(C(N)=O)c1N)c1ccc(C)cc1C (configuration not stated) ?
Bead autofluor: 3625; SARS 3CLpro inh: 6; BJeLR lethal: -6; BoNT F protease: -8; BoNT-A LC inh2: -6; Anthrax LF inh2: 8

Results for CN(C)C/C=C(/c1ccc(Br)cc1)c1cccnc1 ?
Bead autofluor: 5367; BJeLR lethal: 2; BoNT F protease: -6; BoNT-A LC inh2: 0; Anthrax LF inh2: 2

What do the screens show for `Cc1ccc(NC(=S)NCCN2CCOCC2)cc1C`?
Bead autofluor: 20237*; SARS 3CLpro inh: 4; BJeLR lethal: -7; BoNT F protease: -5; BoNT-A LC inh2: -2; Anthrax LF inh2: 2

What do the screens show for `Cc1ccc(C(C(=O)NC(C)(C)C)N(CC2CCCO2)C(=O)Cn2nnc(-c3ccc(C)o3)n2)cc1` (configuration not stated)?
Bead autofluor: 16426*; SARS 3CLpro inh: -4; BJeLR lethal: 10; BoNT F protease: 1; BoNT-A LC inh2: inconclusive; Anthrax LF inh2: 0

What do the screens show for `CC(C)[C@H](NC(=O)NCc1ccc(Cl)cc1)C(=O)O`?
Bead autofluor: 23334*; SARS 3CLpro inh: 6; BJeLR lethal: 8; BoNT F protease: 0; BoNT-A LC inh2: -2; Anthrax LF inh2: 1

How did CCOCCCN(C)C1CCN(C(=O)c2oc3ccccc3c2NC(=O)c2ccc(F)cc2)CC1 do in these assays?
SARS 3CLpro inh: -1; BJeLR lethal: 8

What do the screens show for `CCn1c(SCC(=O)N2CCCC2)nnc1-c1ccc(S(=O)(=O)N2CCCCCC2)cc1`?
Bead autofluor: 19519*; SARS 3CLpro inh: -4; BJeLR lethal: 1; BoNT F protease: 2; BoNT-A LC inh2: inconclusive; Anthrax LF inh2: 2

Results for O=C(c1ccc2c(=O)n3c(nc2c1)CCCCC3)N1CCN(C(c2ccccc2)c2ccccc2)CC1 ?
Bead autofluor: 23040*; SARS 3CLpro inh: 2; BJeLR lethal: -8; BoNT F protease: -1; BoNT-A LC inh2: 0; Anthrax LF inh2: 4

How did O=C(CSc1ccccc1)Nc1ccc(-c2nc3ccccc3[nH]2)cc1 do in these assays?
Bead autofluor: 2366; SARS 3CLpro inh: 2; BJeLR lethal: 19; BoNT F protease: -3; BoNT-A LC inh2: 0; Anthrax LF inh2: -2

How did CCn1c(SCC(=O)NCCc2ccccc2)nnc1-c1cccs1 do in these assays?
Bead autofluor: 4607; SARS 3CLpro inh: 4; BJeLR lethal: -16; BoNT F protease: 9; BoNT-A LC inh2: -1; Anthrax LF inh2: -3

How did CC(C)Oc1ccc(C(=O)O)cc1 do in these assays?
Bead autofluor: 2922; SARS 3CLpro inh: -1; BJeLR lethal: 8; BoNT F protease: -15; BoNT-A LC inh2: 0; Anthrax LF inh2: 3
